About 7,900 targets were measured; listed, in parts, are those with a hit and a random draw of the rest. About 0.6% of all pairs of compound and target were hits.
Columns and labels:
Experiment in all cases: log2 fold change, soluble protein after heating vs DMSO (PISA); higher = thermal stabilisation; K562 cells, 10 uM, 30 min; active = over 0.2 and 3.5 SD of the protein, either way, in both replicates (recomputed)
bafetinib = compound: Cc1ccc(NC(=O)c2ccc(CN3CC[C@H](N(C)C)C3)c(C(F)(F)F)c2)cc1Nc1nccc(-c2cncnc2)n1 [bafetinib]
Procedure, shortened: (§1)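 Soluble protein was quantified by TMTpro 16plex LC-MS/MS after channel sums were equalised. It was obtained as the supernatant after 21,000xg for 90 min from pooled aliquots of K562 cells (2×10^6 cells/mL, 10 μM compound, 30 min) heated for 3 min across 48°C-58°C and extracted in PBS with 0.5% NP-40 at 4°C. Thermal stability values are relative to control samples and come from duplicates. They are given as log2 fold changes.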

[1] = compound: Cc1cccc(CC(=O)N2CCc3c2ccc(-c2cn(C)c4ncnc(N)c24)c3F)n1
Procedure, shortened: as §1

nilotinib = compound: Cc1cn(-c2cc(NC(=O)c3ccc(C)c(Nc4nccc(-c5cccnc5)n4)c3)cc(C(F)(F)F)c2)cn1 [nilotinib]
Procedure, shortened: as §1

[2] = compound: Cc1nc(Nc2n[nH]c3c2CN(C(=O)N[C@H](CN(C)C)c2ccccc2)C3(C)C)c2sccc2n1
Procedure, shortened: as §1

dasatinib = compound: Cc1nc(Nc2ncc(C(=O)Nc3c(C)cccc3Cl)s2)cc(N2CCN(CCO)CC2)n1 [dasatinib]
Procedure, shortened: as §1

[3] = compound: Cc1ncc(-c2ccnc(Nc3ccc(S(C)(=O)=O)cc3)n2)n1C(C)C
Procedure, shortened: as §1

[4] = compound: Cn1cc(-c2ccc3c(c2)CCN3C(=O)Cc2cccc(C(F)(F)F)c2)c2c(N)ncnc21
Procedure, shortened: as §1

[5] = compound: Cn1cc(-c2ccc3nnc(C(F)(F)c4ccc5ncccc5c4)n3n2)cn1
Procedure, shortened: as §1

tipifarnib = compound: Cn1cncc1[C@@](N)(c1ccc(Cl)cc1)c1ccc2c(c1)c(-c1cccc(Cl)c1)cc(=O)n2C [tipifarnib]
Procedure, shortened: as §1

mubritinib = compound: FC(F)(F)c1ccc(/C=C/c2nc(COc3ccc(CCCCn4ccnn4)cc3)co2)cc1 [mubritinib]
Procedure, shortened: as §1

[6] = compound: NC(=O)Nc1cc(-c2cccc(F)c2)sc1C(=O)N[C@H]1CCCNC1
Procedure, shortened: as §1

[7] = compound: NC(=O)c1cnc(N[C@@H]2CCCC[C@@H]2N)nc1Nc1cccc(-n2nccn2)c1
Procedure, shortened: as §1

[8] = compound: NC1(c2ccc(-c3nc4ccn5c(=O)[nH]nc5c4cc3-c3ccccc3)cc2)CCC1
Procedure, shortened: as §1

[9] = compound: NCC(=O)Nc1ccc(-n2nc(C(F)(F)F)cc2-c2ccc3c(ccc4ccccc43)c2)cc1
Procedure, shortened: as §1

entinostat = compound: Nc1ccccc1NC(=O)c1ccc(CNC(=O)OCc2cccnc2)cc1 [entinostat]
Procedure, shortened: as §1

vorinostat = compound: O=C(CCCCCCC(=O)Nc1ccccc1)NO [vorinostat]
Procedure, shortened: as §1

citarinostat = compound: O=C(CCCCCCNC(=O)c1cnc(N(c2ccccc2)c2ccccc2Cl)nc1)NO [citarinostat]
Procedure, shortened: as §1

silmitasertib = compound: O=C(O)c1ccc2c(c1)nc(Nc1cccc(Cl)c1)c1ccncc12 [silmitasertib]
Procedure, shortened: as §1

[10] = compound: O=C1NC(=O)C(c2cnc3ccccn23)=C1c1cn2c3c(cc(F)cc13)CN(C(=O)N1CCCCC1)CC2
Procedure, shortened: as §1

[11] = compound: c1cc(OCCN2CCCCC2)cc(-c2n[nH]c3ccc(-c4nnc[nH]4)cc23)c1
Procedure, shortened: as §1

Measured: log2 fold change

ILVBL (UniProt A1L0T0)
inactive: bafetinib 0.065 | [1] -0.049 | nilotinib 0.074 | [2] 0.011 | dasatinib -0.09 | [3] -0.025 | [4] 0.247 | [5] -0.005 | tipifarnib -0.047 | mubritinib 0.041 | [6] -0.053 | [7] -0.036 | [8] -0.022 | [9] -0.007 | entinostat -0.041 | vorinostat 0.002 | citarinostat 0.064 | silmitasertib -0.008 | [10] -0.009 | [11] -0.064

LMNA (UniProt P02545)
Chain of UniProt P02545 (P02545 whole entry, looked up): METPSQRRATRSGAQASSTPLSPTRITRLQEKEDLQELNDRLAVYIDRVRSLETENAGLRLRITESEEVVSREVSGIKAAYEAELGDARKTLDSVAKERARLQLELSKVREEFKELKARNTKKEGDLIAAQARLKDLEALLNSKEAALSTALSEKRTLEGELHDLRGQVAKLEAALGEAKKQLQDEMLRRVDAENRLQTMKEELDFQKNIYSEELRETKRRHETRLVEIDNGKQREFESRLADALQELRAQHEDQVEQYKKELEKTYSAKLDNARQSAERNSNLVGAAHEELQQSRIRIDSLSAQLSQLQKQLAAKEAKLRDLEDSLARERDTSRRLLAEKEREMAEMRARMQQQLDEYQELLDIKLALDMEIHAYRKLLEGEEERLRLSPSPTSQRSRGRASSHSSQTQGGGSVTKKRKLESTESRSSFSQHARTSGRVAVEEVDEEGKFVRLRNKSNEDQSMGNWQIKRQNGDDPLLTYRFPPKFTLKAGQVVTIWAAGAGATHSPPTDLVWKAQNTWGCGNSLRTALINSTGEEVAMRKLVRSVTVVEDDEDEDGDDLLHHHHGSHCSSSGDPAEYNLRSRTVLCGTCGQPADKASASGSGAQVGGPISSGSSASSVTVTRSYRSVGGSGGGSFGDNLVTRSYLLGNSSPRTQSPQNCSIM
inactive: bafetinib -0.011 | [1] -0.025 | nilotinib 0.065 | [2] -0.116 | dasatinib 0.097 | [3] -0.179 | [4] -0.04 | [5] -0.043 | tipifarnib 0.064 | mubritinib -0.069 | [6] 0.205 | [7] -0.013 | [8] 0.024 | [9] 0.047 | entinostat -0.004 | vorinostat -0.026 | citarinostat 0.039 | silmitasertib 0.015 | [10] -0.075 | [11] -0.068

MFN2 (UniProt O95140)
Chain of UniProt O95140 (O95140 whole entry, looked up): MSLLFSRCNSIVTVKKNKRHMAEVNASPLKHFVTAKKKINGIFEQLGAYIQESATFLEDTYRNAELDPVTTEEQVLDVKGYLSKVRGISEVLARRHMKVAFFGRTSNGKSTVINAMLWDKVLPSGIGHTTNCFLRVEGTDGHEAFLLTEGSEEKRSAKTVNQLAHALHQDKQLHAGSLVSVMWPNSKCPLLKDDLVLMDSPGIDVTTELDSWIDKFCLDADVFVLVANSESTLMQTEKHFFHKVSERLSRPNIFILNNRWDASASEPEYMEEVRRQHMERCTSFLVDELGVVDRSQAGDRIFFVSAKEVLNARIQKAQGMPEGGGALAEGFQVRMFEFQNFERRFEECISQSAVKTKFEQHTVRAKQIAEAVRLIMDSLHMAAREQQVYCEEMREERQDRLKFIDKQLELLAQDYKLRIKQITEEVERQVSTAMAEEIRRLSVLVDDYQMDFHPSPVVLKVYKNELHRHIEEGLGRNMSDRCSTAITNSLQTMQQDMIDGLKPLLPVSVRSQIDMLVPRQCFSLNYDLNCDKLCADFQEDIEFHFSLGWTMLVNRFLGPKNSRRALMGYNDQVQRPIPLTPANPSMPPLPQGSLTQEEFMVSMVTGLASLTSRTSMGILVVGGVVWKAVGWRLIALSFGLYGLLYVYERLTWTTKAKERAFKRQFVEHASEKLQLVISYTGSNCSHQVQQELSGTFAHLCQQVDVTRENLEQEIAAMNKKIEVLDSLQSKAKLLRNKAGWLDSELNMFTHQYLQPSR
inactive: bafetinib -0.106 | [1] 0.068 | nilotinib -0.002 | [2] -0.022 | dasatinib -0.024 | [3] -0.01 | [4] -0.004 | [5] 0.018 | tipifarnib -0.004 | mubritinib 0.019 | [6] -0.081 | [7] -0.088 | [8] -0.104 | [9] -0.168 | entinostat 0.014 | vorinostat -0.019 | citarinostat -0.021 | silmitasertib -0.024 | [10] -0.019 | [11] -0.008

KPNA6 (UniProt O60684)
inactive: bafetinib -0.071 | [1] 0.078 | nilotinib -0.054 | [2] -0.038 | dasatinib -0.067 | [3] 0.003 | [4] -0.098 | [5] -0.015 | tipifarnib -0.033 | mubritinib -0.067 | [6] 0.01 | [7] -0.007 | [8] -0.06 | [9] -0.002 | entinostat 0.051 | vorinostat 0.061 | citarinostat 0.047 | silmitasertib 0.219 | [10] 0.067 | [11] -0.159

MAPK9 (UniProt P45984)
Chain of UniProt P45984 (P45984 whole entry, looked up): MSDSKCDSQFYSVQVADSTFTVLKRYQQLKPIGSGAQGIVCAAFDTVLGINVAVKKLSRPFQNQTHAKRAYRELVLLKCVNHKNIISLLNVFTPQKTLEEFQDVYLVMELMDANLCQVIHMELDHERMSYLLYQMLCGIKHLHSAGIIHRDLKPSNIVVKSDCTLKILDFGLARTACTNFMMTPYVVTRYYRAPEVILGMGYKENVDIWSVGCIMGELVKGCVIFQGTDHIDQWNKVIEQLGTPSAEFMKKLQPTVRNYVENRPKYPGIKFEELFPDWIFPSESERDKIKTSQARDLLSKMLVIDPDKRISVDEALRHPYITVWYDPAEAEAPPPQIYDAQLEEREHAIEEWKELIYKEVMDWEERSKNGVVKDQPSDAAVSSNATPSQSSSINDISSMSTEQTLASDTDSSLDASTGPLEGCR
inactive: bafetinib -0.112 | [1] 0.003 | nilotinib -0.023 | [2] 0.047 | dasatinib -0.044 | [3] 0.134 | [4] 0.042 | [5] 0.04 | tipifarnib 0.015 | mubritinib -0.059 | [6] -0.058 | [7] -0.023 | [8] -0.053 | [9] -0.022 | entinostat -0.028 | vorinostat -0.058 | citarinostat -0.022 | silmitasertib -0.012 | [10] -0.102 | [11] 0.187

LIAS (UniProt O43766)
Chain of UniProt O43766 (O43766 whole entry, looked up): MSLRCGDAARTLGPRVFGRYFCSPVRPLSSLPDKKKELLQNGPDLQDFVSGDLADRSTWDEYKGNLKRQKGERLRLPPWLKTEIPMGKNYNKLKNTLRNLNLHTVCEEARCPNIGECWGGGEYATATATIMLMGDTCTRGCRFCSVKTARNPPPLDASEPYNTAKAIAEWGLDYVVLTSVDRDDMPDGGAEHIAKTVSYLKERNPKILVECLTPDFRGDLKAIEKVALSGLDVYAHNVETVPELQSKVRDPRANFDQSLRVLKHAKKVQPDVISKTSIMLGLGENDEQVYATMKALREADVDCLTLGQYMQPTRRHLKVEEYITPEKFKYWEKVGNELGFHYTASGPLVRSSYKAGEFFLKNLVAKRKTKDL
inactive: bafetinib -0.034 | [1] -0.079 | nilotinib 0.038 | [2] 0.003 | dasatinib 0.028 | [3] -0.059 | [4] -0.017 | [5] 0.059 | tipifarnib 0.098 | mubritinib 0.002 | [6] -0.079 | [7] 0.014 | [8] -0.035 | [9] -0.016 | entinostat -0.047 | vorinostat -0.17 | citarinostat -0.093 | silmitasertib 0.026 | [10] 0.062 | [11] -0.022

MAP4K4 isoform 3 (UniProt O95819)
Chain of UniProt O95819 (O95819 whole entry, looked up): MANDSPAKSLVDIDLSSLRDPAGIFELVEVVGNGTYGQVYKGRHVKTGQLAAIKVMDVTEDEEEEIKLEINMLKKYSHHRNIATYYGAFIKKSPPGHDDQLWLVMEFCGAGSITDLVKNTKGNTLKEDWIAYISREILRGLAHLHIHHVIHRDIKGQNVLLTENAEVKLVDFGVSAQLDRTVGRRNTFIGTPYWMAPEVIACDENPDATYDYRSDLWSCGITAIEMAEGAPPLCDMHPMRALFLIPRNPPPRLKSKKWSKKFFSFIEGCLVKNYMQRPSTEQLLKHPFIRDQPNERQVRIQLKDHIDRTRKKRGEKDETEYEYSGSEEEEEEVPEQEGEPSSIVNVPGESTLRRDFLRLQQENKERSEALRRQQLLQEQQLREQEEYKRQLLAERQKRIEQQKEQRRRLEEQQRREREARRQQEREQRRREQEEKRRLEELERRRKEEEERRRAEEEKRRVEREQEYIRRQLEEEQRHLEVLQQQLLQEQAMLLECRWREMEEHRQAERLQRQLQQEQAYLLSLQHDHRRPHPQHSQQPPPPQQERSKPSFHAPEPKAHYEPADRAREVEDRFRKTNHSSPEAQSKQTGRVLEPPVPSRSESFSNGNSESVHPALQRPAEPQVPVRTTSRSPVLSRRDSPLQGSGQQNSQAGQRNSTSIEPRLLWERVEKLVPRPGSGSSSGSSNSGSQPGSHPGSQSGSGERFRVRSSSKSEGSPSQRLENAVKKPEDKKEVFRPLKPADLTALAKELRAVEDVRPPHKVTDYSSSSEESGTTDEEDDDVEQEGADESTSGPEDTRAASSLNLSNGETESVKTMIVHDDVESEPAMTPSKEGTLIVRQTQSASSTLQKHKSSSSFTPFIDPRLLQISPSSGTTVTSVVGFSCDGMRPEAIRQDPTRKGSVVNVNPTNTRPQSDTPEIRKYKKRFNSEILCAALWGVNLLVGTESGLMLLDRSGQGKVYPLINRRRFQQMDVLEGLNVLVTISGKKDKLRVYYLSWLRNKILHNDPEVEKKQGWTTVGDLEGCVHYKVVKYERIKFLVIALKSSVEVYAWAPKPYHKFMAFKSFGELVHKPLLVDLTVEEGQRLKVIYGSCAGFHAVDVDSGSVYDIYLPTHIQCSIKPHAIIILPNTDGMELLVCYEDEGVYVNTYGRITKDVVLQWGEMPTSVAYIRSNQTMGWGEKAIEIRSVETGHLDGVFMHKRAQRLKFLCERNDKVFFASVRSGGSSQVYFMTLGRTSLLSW
inactive: bafetinib -0.068 | [1] 0.029 | nilotinib -0.038 | [2] -0.094 | dasatinib -0.162 | [3] -0.09 | [4] -0.024 | [5] 0.038 | tipifarnib -0.027 | mubritinib 0.021 | [6] -0.199 | [7] -0.154 | [8] -0.204 | [9] -0.013 | entinostat 0.07 | vorinostat 0.075 | citarinostat 0.044 | silmitasertib -0.024 | [11] -0.179

LMF2 (UniProt Q9BU23)
Chain of UniProt Q9BU23 (Q9BU23 whole entry, looked up): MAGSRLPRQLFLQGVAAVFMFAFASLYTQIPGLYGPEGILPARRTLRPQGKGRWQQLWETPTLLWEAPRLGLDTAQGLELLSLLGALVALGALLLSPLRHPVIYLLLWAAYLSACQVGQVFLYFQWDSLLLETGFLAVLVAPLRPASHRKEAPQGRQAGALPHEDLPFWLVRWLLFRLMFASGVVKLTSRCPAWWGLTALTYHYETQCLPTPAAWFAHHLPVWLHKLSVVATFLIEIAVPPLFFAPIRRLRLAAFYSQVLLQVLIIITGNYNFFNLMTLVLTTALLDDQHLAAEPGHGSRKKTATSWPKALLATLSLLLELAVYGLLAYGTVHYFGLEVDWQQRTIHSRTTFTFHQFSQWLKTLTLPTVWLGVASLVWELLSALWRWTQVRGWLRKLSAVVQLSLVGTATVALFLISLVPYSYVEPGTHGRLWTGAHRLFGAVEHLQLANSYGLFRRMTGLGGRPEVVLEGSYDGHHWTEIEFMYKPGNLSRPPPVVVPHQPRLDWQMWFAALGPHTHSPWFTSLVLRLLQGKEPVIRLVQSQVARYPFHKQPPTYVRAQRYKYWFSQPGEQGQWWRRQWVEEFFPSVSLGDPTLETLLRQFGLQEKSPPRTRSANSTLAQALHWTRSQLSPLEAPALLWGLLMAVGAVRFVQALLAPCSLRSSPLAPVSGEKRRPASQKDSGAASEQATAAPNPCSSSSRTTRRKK
inactive: bafetinib -0.068 | [1] 0.024 | nilotinib 0.047 | [2] -0.014 | dasatinib 0.033 | [3] 0.026 | [4] 0.021 | [5] 0.022 | tipifarnib 0.019 | mubritinib 0.052 | [6] -0.008 | [7] -0.001 | [8] -0.057 | [9] -0.089 | entinostat -0.006 | vorinostat 0.116 | citarinostat -0.068 | silmitasertib 0.008 | [10] -0.016 | [11] 0.046
